± gives the standard deviation of the averaged measurements.

The source of these data is the supplement of paper PMC7156485.

Conditions in all cases: concentration: 10 µM; 24 h
Experiment [1] concerns HCC1569. The experiment in a line: cell number relative to DMSO (% of DMSO); higher = more cells (less growth inhibition / toxicity). In short, it runs like this: (§1)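 Using 384-well plates with 800 cells per well in RPMI plus 10% FBS, HCC1569 and TDF cells were exposed to compounds at 10 µM, in triplicate, for 24 h at 37 °C. Imaging of six fields per well at ×10 followed H1.0 and DAPI staining. The reported quantity, H1.0 nuclear intensity or cell number, is a median of replicates given as percent of the plate control, and HCC1569 values were smoothed for positional effects.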

Experiment [2] deals with TDF. The experiment is described as above. In short, it runs like this: as §1
For experiment [3], the system named is TDF. The experiment in a line: H1.0 immunofluorescence intensity relative to DMSO (% of DMSO); higher = stronger H1.0 induction, active = 120 or more. In a few lines:
as §1

The subject of experiment [4] is HCC1569. The experiment in a line: H1.0 immunofluorescence intensity relative to DMSO (% of DMSO); higher = stronger H1.0 induction, active = 140 or more. In a few lines: as §1
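Wherever H1.0 immunofluorescence intensity relative to DMSO is given: TDF is a line of transformed human dermal fibroblasts of mesenchymal origin.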
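Wherever cell number relative to DMSO is given: TDF denotes transformed human dermal fibroblasts of mesenchymal origin.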

Take `CC(C)c1ccc2c(c1)c(SC(C)(C)C)c(CC(C)(C)C(=O)[O-])n2Cc1ccc(Cl)cc1.[Na+]`: the values for the cell number in the experiment on HCC1569 [1] and in the experiment on TDF [2] were 102 and 108, respectively. For the same molecule, the H1.0 immunofluorescence intensity was 91.8 (inactive) in the experiment on TDF [3] and 91.2 (inactive) in the experiment with HCC1569 [4].
For the molecule `NC(N)=NC(CCC(=O)O)C(=O)O` (stereo not drawn) [alpha-Guanidinoglutaric acid], the cell number in the experiment on HCC1569 [1] was 104; in the experiment with TDF [2] it was 108. Besides, the H1.0 immunofluorescence intensity in the experiment on TDF [3] is 92.6 (inactive); in the experiment with HCC1569 [4] it was 86.2 (inactive).
As for `CC(C[N+](C)(C)C)OC(N)=O.[Cl-]` (stereo not given) [Bethanechol chloride], the cell number in the experiment with HCC1569 [1] came to 91.3; with TDF [2] it was 100. In addition, the H1.0 immunofluorescence intensity with TDF [3] is 92.6 (inactive); in the experiment on HCC1569 [4] it was 99.3 (inactive).
With `NC(=O)OCC(COC(N)=O)c1ccccc1` [Felbamate], the results for the cell number with HCC1569 [1] and in the experiment on TDF [2] were 111 ± 15 and 109 ± 1.2, respectively. The H1.0 immunofluorescence intensity in the experiment with TDF [3] was 97 (inactive); with HCC1569 [4] it was 93.1 (inactive).
Regarding `COc1cc(/C=C/C(=O)NCCn2c(C)cc3ccccc32)cc(OC)c1OC`, the cell number in the experiment on HCC1569 [1] was 103; in the experiment with TDF [2], 96.6. For the same molecule, the figures for the H1.0 immunofluorescence intensity in the experiment with TDF [3] and with HCC1569 [4] were 103 (inactive) and 106 (inactive), respectively.
As to `CC(C)N(CCC(=O)c1ccc2ccccc2c1)Cc1ccccc1.Cl` [JAK3 Inhibitor IV], the values for the cell number in the experiment with HCC1569 [1] and in the experiment on TDF [2] were 101 and 97, respectively. The H1.0 immunofluorescence intensity in the experiment on TDF [3] was 96.1 (inactive); with HCC1569 [4] it was 110 (inactive).
As for `CCCN(CCc1ccccc1)C1CCc2c(O)cccc2C1` (stereo not given) [2-(N-Phenethyl-N-propyl)amino-5-hydroxytetralin], the figures for the cell number in the experiment on HCC1569 [1] and with TDF [2] were 105 and 96.6, respectively. Besides, the H1.0 immunofluorescence intensity was 89.4 (inactive) in the experiment on TDF [3] and 106 (inactive) with HCC1569 [4].
As for `CN(C)CCC=C1c2ccccc2CCc2ccccc21.Cl` [Amitriptyline.HCl], the cell number in the experiment with HCC1569 [1] was found to be 105; in the experiment on TDF [2] it was 89.4. Further, the H1.0 immunofluorescence intensity was 99.6 (inactive) in the experiment with TDF [3] and 123 (inactive) in the experiment with HCC1569 [4].
For `CCCCCCCCCCCCCC=CC(O)C(CO)NC(C)=O` (stereo not given) [C2 Ceramide] the same measures were 101, 107, 94.8 (inactive) and 102 (inactive).
Consider `Cc1cnc(Nc2ccc(OCCN3CCCC3)cc2)nc1Nc1cccc(S(=O)(=O)NC(C)(C)C)c1`, for which the results for the cell number in the experiment on HCC1569 [1] and in the experiment on TDF [2] were 67.1 and 43.3, respectively. Further, the H1.0 immunofluorescence intensity in the experiment on TDF [3] is 116 (inactive); with HCC1569 [4], 189 (active).
On to `COCCc1ccc(OCC(O)CNC(C)C)cc1.COCCc1ccc(OCC(O)CNC(C)C)cc1.O=C(O)C(O)C(O)C(=O)O` (racemic), for which the cell number is 99.5 in the experiment with HCC1569 [1] and 106 in the experiment with TDF [2]. For the same molecule, the results for the H1.0 immunofluorescence intensity with TDF [3] and with HCC1569 [4] were 95.6 (inactive) and 108 (inactive), respectively.
For `CC(C)(C)c1cnc(CSc2cnc(NC(=O)C3CCNCC3)s2)o1` the same measures were 105, 102, 95 (inactive) and 100 (inactive).
Consider `NC(=S)NCCCC(N)C(=O)O` (stereo not given) [Thiocitrulline], for which the cell number in the experiment on HCC1569 [1] came to 104; with TDF [2], 112. Also, the H1.0 immunofluorescence intensity in the experiment on TDF [3] was 91.5 (inactive); in the experiment on HCC1569 [4], 95.7 (inactive).
On to `CN=C(NC#N)NCCSCc1nc[nH]c1C` [Cimetidine], for which the cell number in the experiment on HCC1569 [1] turned out to be 102 ± 1.8; with TDF [2] it was 100 ± 12. The H1.0 immunofluorescence intensity was 102 (inactive) in the experiment with TDF [3] and 92.1 (inactive) in the experiment with HCC1569 [4].
For `NC(=NCc1ccccc1)NC(=O)c1nc(Cl)c(N)nc1N` [Benzamil], the cell number in the experiment on HCC1569 [1] and in the experiment on TDF [2] was 99.9 in each case. Further, the H1.0 immunofluorescence intensity with TDF [3] was 98.7 (inactive); in the experiment with HCC1569 [4] it was 112 (inactive).
